In PubChem BioAssay (NCATS):
Inconclusive results are not listed. A call without a number means that no potency is given here. Values without a mark were called inactive. Calls of active or inactive are those of the source. Calls come from the whole dose curve; as a rule, active = well fitted curve in the direction sought with a large enough effect; inconclusive = small, poorly fitted or top-dose-only effect, or another doubt; inactive = no such curve, though single readings can be large; an effect the other way counts as inactive or inconclusive.

Assay: qHTS for Inhibitors of Plasmodium falciparum (DD2) proliferation (AID 504314);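 note: parasite DNA measured by SYBR Green fluorescence after red cell lysis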
Details: P. falciparum Dd2 in erythrocytes, SYBR Green growth, 72 h; series mostly up to 6.11 µM
Method in brief: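 Fluorescence read-out (ex 485/em 535 nm) of SYBR Green-stained parasite DNA quantifies intraerythrocytic growth. Cultures at 0.3% parasitemia and 2.5% hematocrit were treated for 72 h; data normalized to DMSO and 0.29 uM artemisinin wells.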

Compound	Potency	activity, negative = inhibition
COCC=CC1=CC2=CC(=O)C(C)(OC(=O)c3cnc4ccccc4n3)C(=O)C2=CN1Cc1ccc(OC)cc1 (stereo not given)	inactive	–
COC(=O)N[C@H](CC(C)=O)c1ccc2c(c1)OCO2	inactive	–
COc1ccc(CN2C=C3C(=O)C(C)(OC(=O)C4CCCC4)C(=O)C=C3C=C2c2ccsc2)cc1 (stereo not given)	–	-5.43% [at 1.12 µM]
COC(=O)N[C@@H](C=Cc1ccccc1)C[N+](=O)[O-]	inactive	–
COC(=O)[C@H]1[C@H](CCc2ccccc2)NC(=O)N(Cc2ccccc2)[C@H]1C	inactive	–
COC(=O)CC=C[C@@H](C)[C@H](NC(=O)OCC(Cl)(Cl)Cl)c1ccc2ccccc2c1	inactive	–

Assay: qHTS for Inhibitors of Plasmodium falciparum (GB4) proliferation (AID 504315); note: nearly all actives have a fitted effect of over 50% in size
Details: P. falciparum GB4 in erythrocytes, SYBR Green DNA, 72 h; series mostly up to 6.7 µM
Method in brief: (§1)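 Erythrocytes infected with P. falciparum line (0.3% parasitemia, 2.5% hematocrit final) incubated with compounds 72 h at 37 °C, 5% CO2; SYBR Green lysis buffer added, fluorescence read next day. Normalized to 0.29 uM artemisinin and DMSO.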

Compound	Potency
CC(C)CON=C1C[C@@H](O)[C@@H](O)[C@@H]2[C@H]3C(=O)N(Cc4ccc5c(c4)OCO5)C(=O)[C@@H]3CC[C@@H]12	inactive
C[C@H]1Cc2c(COc3ccccc3)nc3c(c2CO1)CN(S(=O)(=O)c1ccc2c(c1)OCCN2C)CC3	inactive
COC(=O)C1=C[C@@]2(c3ccc(F)cc3[C@@H](OC)[C@@H]2C)[C@@H]2C=C[C@H]1C2	inactive
COc1ccc(N2C=C3C(=O)C(C)(OC(=O)C4CCCC4)C(=O)C=C3C=C2c2ccsc2)cc1 (stereo not given)	inactive
COCCN1C(=S)NC(c2cccc(F)c2)C(C(=O)OC)=C1C (stereo not given)	inactive
C=CC1=C2C=C(C3CC3)N(c3ccc(OC)cc3)C=C2C(=O)C(C)(OC(=O)c2ccco2)C1=O (stereo not given)	inactive
C=CCN1C(=O)CC[C@@]23C1=NC(C(=O)OC)=C(C(=O)OC)[C@@H]2N(CC#CC)c1ccccc13	inactive
C[C@H](NC(=O)N1CCc2nc(-c3ccccc3)c3c(c2C1)CO[C@@H](C)C3)c1ccccc1	inactive
COC(=O)CCC(=O)OC1(C)C(=O)C=C2C=C(C3CC3)N(c3ccc(CO)cc3)C=C2C1=O (stereo not given)	inactive
COc1ccc2c(c1)O[C@@H](c1cccc(C(F)(F)F)c1)[C@H](OC(=O)NC1CCCC1)C2=O	inactive
C[C@@H]1CC[C@H]2C(=O)N3[C@@H](CC[C@@H](C)[C@@H]3c3ccc(Br)cc3)C(=O)N2[C@@H]1c1ccc(Br)cc1	inactive
C[C@H](NC(=O)N1CCc2nc(COc3ccccc3)c3c(c2C1)CO[C@@H](C)C3)c1ccccc1	inactive
COc1ccc2c(c1)C(=O)[C@H](OC(=O)N[C@H]1CCCc3ccccc31)[C@@H](c1ccc(OC)c(Br)c1)O2	inactive
COC(=O)N[C@H](CC(C)=O)c1ccc2c(c1)OCO2	inactive
COc1ccc(CN2C=C3C(=O)C(C)(OC(=O)C4CCCC4)C(=O)C=C3C=C2c2ccsc2)cc1 (stereo not given)	inactive
COC(=O)N[C@@H](C=Cc1ccccc1)C[N+](=O)[O-]	inactive

Assay: qHTS for Inhibitors of Plasmodium falciparum (7G8) proliferation (AID 504316); note: nearly all actives have a fitted effect of over 65% in size; note: potency is the fitted concentration of half-maximal effect
Details: P. falciparum 7G8 in erythrocytes, SYBR Green DNA, 72 h; series mostly up to 6.7 µM
Method in brief: as §1

Compound	Potency
CC(=O)OC[C@H]1O[C@H](C#Cc2ccccc2)C=C[C@H]1O	inactive
COC(=O)CCCC1=CC2=CC(=O)C(C)(OC(=O)c3cccs3)C(=O)C2=CN1C1CCCC1 (stereo not given)	inactive
CC(CCC(=O)OC[C@H]1O[C@H](C#Cc2ccccc2)C=C[C@H]1Oc1ccc(C)cc1)=NO[C@@H](C)c1cn([C@H](CO)Cc2ccccc2)nn1	inactive
CCO[C@H](c1cc(OC)cc([N+](=O)[O-])c1OC)[C@H](C)[C@@H](OC)[C@H](C)C=CCC(=O)OC	inactive
COc1ccc(-c2nc3c(c4c2C[C@H](c2ccccc2)OC4)CN(C(=O)c2cc(I)ccc2F)CC3)c(C)c1	1900 nM (active)
COC(=O)CC(Oc1c(C)n(C)c2ccccc2c1=O)c1ccccc1 (stereo not given)	inactive
C[C@H](ON=C1[C@H]2CCn3c(=O)n(-c4ccccc4)c(=O)n3[C@@H]2[C@H](O)[C@@H]2O[C@H]12)c1cn([C@H](CO)Cc2ccccc2)nn1	inactive
CC(=O)OC[C@H]1O[C@@H](ON=CC[C@@H]2C=C[C@@H](OC(C)=O)[C@@H](COC(C)=O)O2)[C@@H](OC(C)=O)[C@@H](OC(C)=O)[C@@H]1OC(C)=O	inactive
C=CCC(C)(NCc1ccccc1)C(=O)OCC (stereo not given)	inactive
COc1ccc(C(O)C2=CCCC2=O)cc1 (stereo not given)	inactive
COc1cc2c(c(OC)c1)[C@H](C=Cc1ccccc1)[C@@H]([C@H](O)CO)OC2	inactive
CC(C)=CCC12CC3[C@@H](O)C(C(=O)c4ccccc4)(C1=O)C(=O)C(CC=C(C)C)(C2=O)C3(C)C (stereo not given in full)	inactive
COC(=O)C1=C(C)N(Cc2ccccc2)C(=O)NC1c1cccc(F)c1 (stereo not given)	inactive
C=CC[C@@H]1C=C(C(=O)OC)N(C(=O)C(F)(F)F)[C@@H](c2ccccc2Br)[C@@H]1C	inactive
CCOC(=O)C1=CN(CCC=C(C)C)C(=O)NC1c1ccccc1 (stereo not given)	inactive
COC(=O)CCCC1=CC2=C(c3ccccc3)C(=O)C(C)(OC(=O)C3CCCC3)C(=O)C2=CN1c1ccccc1 (stereo not given)	inactive
C=CCCCN1C(=O)NC(c2ccccc2)C(C(=O)OC)=C1C (stereo not given)	inactive
CCCCCCCC1=CC2=C(Cl)C(=O)C(C)(OC(C)=O)C(=O)C2=CO1 (stereo not given)	inactive
C=CC[C@@]1(c2ccc(Br)cc2OC)Oc2ccccc2-c2nccnc21	inactive
CCCCCCCc1cc2c(cn1)C(=O)C(C)(OC(C)=O)C(O)=C2Cl (stereo not given)	953 nM (active)
COCC=CC1=CC2=CC(=O)C(C)(OC(=O)c3cnc4ccccc4n3)C(=O)C2=CN1Cc1ccc(OC)cc1 (stereo not given)	inactive
COC(=O)[C@H]1[C@H](CCc2ccccc2)NC(=O)N(Cc2ccccc2)[C@H]1C	inactive
COC(=O)CC=C[C@@H](C)[C@H](NC(=O)OCC(Cl)(Cl)Cl)c1ccc2ccccc2c1	inactive
